Measurements: PubChem BioAssay AID1159580 (chemical genetic matrix, 2015)
“And” between values parts separate entries of the source, which are not always exact repeats. Equal values may be shown once. The campaign covered roughly 5,500 compounds. About 2,000 (36%) were called active. Not shown: some 18% with an inconclusive outcome. Rule as the data show it: active = normalized growth mostly below about 0.91 (no sharp cut-off); inconclusive = no clear call, values can overlap the other calls; inactive = mostly above about 0.92. The list shows a part of the results.

Test: chemical genetic growth profiling, strain panel (AID 1159580);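 also: tested at 20 µM; growth read once vehicle control cultures reached saturation at 30 °C; 1 = growth at the plate median or of vehicle wells; lower values mean less growth of the strain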
Conditions: S. cerevisiae deletion strains, growth OD

Measured: normalized growth

O=C(O)CCC(=O)OC[C@@H](NC(=O)C(Cl)Cl)[C@H](O)c1ccc([N+](=O)[O-])cc1
inactive: locus YAL021C, strain ccr4, active compounds read low 0.99 | locus YAL026C, strain drs2, active compounds read low 0.993 | locus YAL030W, strain snc1, active compounds read low 0.981 | locus YBL061C, strain skt5, active compounds read low 0.971 | locus YBR009C, strain hhf1, active compounds read low 0.956 | locus YBR021W, strain FUR4, active compounds read low 1.02 | locus YBR023C, strain chs3, active compounds read low 0.976 | locus YBR171W, strain sec66, active compounds read low 0.962 | locus YBR229C, strain ROT2, active compounds read low 0.951 | locus YBR231C, strain swc5, active compounds read low 1 | locus YBR279W, strain paf1, active compounds read low 0.989 | locus YCL011C, strain gbp2, active compounds read low 0.942 | locus YCL016C, strain dcc1, active compounds read low 0.953 | locus YCL029C, strain bik1, active compounds read low 0.986 | locus YCL061C, strain MRC1, active compounds read low 0.981 | locus YCL069W, strain vba3, active compounds read low 0.982 | locus YCR088W, strain abp1, active compounds read low 0.986 | locus YDL005C, strain med2, active compounds read low 0.984 | locus YDL035C, strain GPR1, active compounds read low 0.974 | locus YDL040C, strain nat1, active compounds read low 0.996 | locus YDL074C, strain BRE1, active compounds read low 0.98 | locus YDL101C, strain DUN1, active compounds read low 0.995 | locus YDL134C, strain PPH21, active compounds read low 0.964 | locus YDL185W, strain tfp1, active compounds read low 0.96 | locus YDL192W, strain arf1, active compounds read low 0.979 | locus YDR001C, strain nth1, active compounds read low 0.975 | locus YDR069C, strain doa4, active compounds read low 1.01 | locus YDR101C, strain arx1, active compounds read low 0.963 | locus YDR137W, strain rgp1, active compounds read low 0.963 | locus YDR150W, strain NUM1, active compounds read low 0.982 | locus YDR159W, strain sac3, active compounds read low 0.997 | locus YDR162C, strain NBP2, active compounds read low 0.93 | locus YDR195W, strain ref2 1 | locus YDR297W, strain sur2, active compounds read low 0.964 | locus YDR318W, strain mcm21, active compounds read low 0.99 | locus YDR334W, strain swr1, active compounds read low 0.945 | locus YDR335W, strain msn5, active compounds read low 0.973 | locus YDR388W, active compounds read low 0.983 | locus YDR392W, strain spt3, active compounds read low 0.914 | locus YDR502C, strain sam2, active compounds read low 0.991 | locus YEL003W, strain gim4, active compounds read low 0.982 | locus YEL037C, strain rad23, active compounds read low 0.991 | locus YEL061C, strain CIN8 (second series), active compounds read low 0.987 | locus YEL061C, strain CIN8, active compounds read low 0.988 | locus YER015W, strain faa2, active compounds read low 0.989 | locus YER016W, strain bim1, active compounds read low 0.988 | locus YER110C, active compounds read low 0.964 | locus YER111C, strain swi4, active compounds read low 0.982 | locus YER155C, strain BEM2 (second series), active compounds read low 1.04 | locus YER155C, strain BEM2, active compounds read low 0.989 | locus YER167W, strain BCK2, active compounds read low 0.997 | locus YFR010W, strain ubp6, active compounds read low 0.979 | locus YGL078C, strain dbp3, active compounds read low 0.995 | locus YGL167C, strain pmr1, active compounds read low 0.974 | locus YGL173C, strain kem1, active compounds read low 0.967 | locus YGL227W, strain vid30, active compounds read low 0.977 | locus YGL240W, strain doc1, active compounds read low 1 | locus YGL248W, strain PDE1, active compounds read low 1.01 | locus YGL253W, strain hxk2, active compounds read low 0.968 | locus YGR135W, strain pre9, active compounds read low 1.03 | locus YGR229C, strain SMI1, active compounds read low 0.969 | locus YGR252W, strain gcn5, active compounds read low 1.07 | locus YHR013C, strain ard1, active compounds read low 0.955 | locus YHR027C, strain rpn1, active compounds read low 0.956 | locus YHR030C, strain SLT2, active compounds read low 0.974 | locus YHR079C, strain IRE1 (second series), active compounds read low 0.989 | locus YHR079C, strain IRE1, active compounds read low 0.961 | locus YHR094C, strain hxt1, active compounds read low 0.979 | locus YHR129C, strain ARP1, active compounds read low 0.982 | locus YHR142W, strain chs7, active compounds read low 0.926 | locus YHR200W, strain rpn10, active compounds read low 0.981 | locus YIL066C, strain RNR3, active compounds read low 0.947 | locus YIL073C, strain SPO22, active compounds read low 0.988 | locus YIL125W, strain kgd1, active compounds read low 0.983 | locus YIR030C, strain dcg1, active compounds read low 0.98 | locus YJL092W, strain hpr5, active compounds read low 0.981 | locus YJL095W, strain BCK1 (second series), active compounds read low 0.972 | locus YJL095W, strain BCK1, active compounds read low 1.04 and 0.971 | locus YJL115W, strain asf1, active compounds read low 0.969 | locus YJL129C, strain trk1, active compounds read low 0.968 | locus YJL134W, strain LCB3, active compounds read low 0.982 | locus YJL154C, strain vps35, active compounds read low 0.975 | locus YJL164C, strain tpk1, active compounds read low 0.968 | locus YJL166W, strain qcr8, active compounds read low 0.964 | locus YJL168C, strain set2, active compounds read low 0.983 | locus YJL187C, strain SWE1 (second series), active compounds read low 1 | locus YJL187C, strain SWE1, active compounds read low 0.975
